# Hits are enriched below; roughly 6% of the tested compounds scored in any of these assays.
# DRD3 antagonist = qHTS of D3 Dopamine Receptor Antagonist: qHTS. D(3) dopamine receptor (Homo sapiens), P35462. D3R cells, DiscoveRx beta-arrestin luminescence, antagonist mode; active compounds read low. max response, negative = inhibition, %. 360,000 tested, 2.5% active; in the data active = max response below about -50%; also: % is scaled to controls: 0 for no effect and ±100 for the full control effect
#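 Cells plated overnight at 1500 cells/well, then exposed to library compounds with dopamine controls for 90 minutes at 37 degrees C. DiscoveRx reagent added for 30–60 minutes at room temperature; luminescence read, quantitative HTS format.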
# D1 agonist = Allosteric Agonists of the Human D1 Dopamine Receptor: qHTS; activation, % at 2 µM; AID 504660, 2011; D(1A) dopamine receptor (Homo sapiens), P21728; HEK293 T-REx D1 cells, calcium flux, agonist mode; 360,000 tested, 1% active; in the data active = activation above about 30%; also: 0% is about no effect
# Target sequence (P21728 whole entry, looked up): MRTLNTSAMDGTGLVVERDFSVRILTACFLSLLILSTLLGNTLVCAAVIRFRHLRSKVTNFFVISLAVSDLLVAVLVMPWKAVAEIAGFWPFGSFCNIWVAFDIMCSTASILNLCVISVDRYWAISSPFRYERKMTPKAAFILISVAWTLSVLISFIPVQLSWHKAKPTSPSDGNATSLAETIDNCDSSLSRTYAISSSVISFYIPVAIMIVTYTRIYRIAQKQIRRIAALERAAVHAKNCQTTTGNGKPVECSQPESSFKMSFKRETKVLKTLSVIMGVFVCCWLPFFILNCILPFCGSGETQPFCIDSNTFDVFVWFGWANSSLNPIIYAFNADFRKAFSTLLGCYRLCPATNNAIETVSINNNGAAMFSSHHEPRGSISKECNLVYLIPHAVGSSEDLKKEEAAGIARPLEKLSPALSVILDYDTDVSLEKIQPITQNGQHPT
#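 Agonism was scored from calcium flux recorded over 180 s (1 read/s) after pintool compound addition, following a 10-cycle baseline. Cells were inducible force-coupled HEK293 TREx D1, plated overnight at 30 C and loaded with no-wash calcium dye.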
# D1 antag = Antagonist of Human D 1 Dopamine Receptor: qHTS; 360,000 tested, 3.2% active; activity change, negative = inhibition, % at 10 µM; HEK293 TREx D1 cells, calcium flux, dopamine EC80; active compounds read low; AID 504652, 2011; D(1A) dopamine receptor (Homo sapiens), P21728; in the data active = activity change below about -30%; also: % is scaled to controls: 0 for no effect and ±100 for the full control effect
#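 HEK293 T-REx cells expressing inducible, force-coupled D1 receptor; no-wash Ca dye, 30–90 min RT. Cmpd → 180 s read at 1 Hz → EC80 DA → 180 s read.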
# D1 potentiator = Potentiators of Human D1 Dopamine Receptor: qHTS | HEK293 TREx D1 cells, calcium flux, dopamine EC20 potentiation | potentiation, % at 10 µM | 360,000 tested, 0.036% active | AID 504651, 2011; in the data active = potentiation above about 30%; also: 0% is about no effect
# DRD3 agonist = qHTS of D3 Dopamine Receptor Agonist: qHTS | D3R DiscoveRx beta-arrestin cells, luminescence, 90 min | max activation, % | 410,000 tested, 0.58% active | AID 652048, 2013; in the data active = max activation above about 30%; also: 0% is about no effect
#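 Agonist mode: compounds and dopamine controls were applied to plated cells for 90 min at 37 degrees C after an overnight attachment at 1500 cells/well. Luminescent read-out followed 30 - 60 minutes at room temperature with DiscoveRx detection reagent.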
# Active calls of the source: *; ? = inconclusive; · = no result given.
SMILES,DRD3 antagonist,D1 agonist,D1 antag,D1 potentiator,DRD3 agonist
O=C(O)c1cccc(S(=O)(=O)N2CCN(S(=O)(=O)c3ccc4c(c3)OCCO4)CC2)c1,·,0,-11,14,·
COC(=O)c1ccc(COc2ccccc2/C=N/NS(=O)(=O)c2ccccc2)cc1,-18,2,-51*,-8,-20
CCOC(=O)C1CCN(C(=O)CSc2n[nH]c(-c3ccccc3Cl)n2)CC1,·,-1,-3,-1,-15
O=C(NNC(=O)C1CCN(C(=O)Nc2ccccc2)CC1)c1ccc(F)cc1,-18,1,6,-2,-11
CC(Cc1ccccc1)C(=O)NCc1ccncc1 (centres undefined),?,-4,-13,-8,-10
Brc1c(OCCOCCn2cncn2)ccc2ccccc12,-2,1,1,-2,-6
O=[N+]([O-])c1ccc(-c2csc(Nc3ccccc3)[n+]2Cc2ccccc2)cc1,19,5,-41*,-5,2
CC1(C)COCN1S(=O)(=O)c1ccc(C(=O)Nc2nnc(-c3ccc(Cl)s3)o2)cc1,10,4,-2,-6,5
CCOC(=O)C1CCN(S(=O)(=O)c2c(Cl)ccc3nonc23)CC1,·,4,-35*,-8,·
CC1=C(C(N)=O)C(c2cccc(Br)c2)n2nc(SCc3ccccc3Cl)nc2N1 (centres undefined),·,1,6,-4,56*
COc1ccc(Nc2cc(C)c3c(O)cccc3n2)cc1,1,8,-33*,-16,2
COc1ccccc1CCNC(=O)Cc1ccc(NC(=O)N2CCSc3ncccc32)cc1,·,-1,-28,-3,1
CCOCCn1ccc2c(OCC(=O)NCc3ccc(F)cc3)cccc2c1=O,·,-4,·,-1,-5
Cc1ccc(NC(=O)c2oc3ccc(S(=O)(=O)N4CCOCC4)cc3c2C)c(C)c1,56,7,4,0,7
Cc1nnc2ccc(-c3cccc(NC(=O)c4ccco4)c3)nn12,9,0,-33*,-12,-2
S=C1NCCc2ccc(Cl)cc2C1c1ccccc1 (centres undefined),-62*,5,3,-6,-3
Cc1cc[n+](CC(=O)Nc2ccccc2)cc1,3,1,21,1,-4
CCOC(=O)N1CCN(c2cc(=O)n(-c3ccc(OCC)cc3)c(=O)[nH]2)CC1,6,2,9,-4,20
CCC(=O)OCc1c(C(F)(F)F)nn(C)c1Sc1ccc(Cl)cc1,?,19,-33*,-2,-1
COC(=O)c1ccccc1NC(=O)Nc1cc(C)ccn1,4,1,-12,-1,-1
COc1cc(C2CC(=O)Oc3c(C(CCN4CCN(c5ccccc5)CC4)c4ccc(N(C)C)cc4)c(OC)cc(OC)c32)cc(OC)c1OC (centres undefined),-103*,3,-38*,-1,-14
N#Cc1ccc(C[C@@H](NS(=O)(=O)c2ccc(C(=O)O)cc2)C(=O)O)cc1,·,2,-35*,-5,·
COc1ccc(N2CCN(C(=O)c3cn(C4CCCCC4)c(=O)c4c3c3ccccc3n4C)CC2)cc1,·,10,11,-1,5
COc1ccc(CCNC(=O)Cn2c(-c3cccs3)cc3cc(F)ccc32)cc1OC,·,4,-17,-4,5
CC(CC(=O)Nc1ccc2c(c1)c(=O)n(C)n2-c1ccccc1F)c1ccccc1 (centres undefined),-90*,·,·,·,-22
SMILES,DRD3 antagonist,D1 agonist,D1 antag,D1 potentiator,DRD3 agonist
CN(C)S(=O)(=O)Oc1ccsc1C(=O)Nc1ccc(Br)cc1,-1,2,-1,-6,-1
Cc1ccc(S(=O)(=O)CCC(=O)Nc2ccc(Br)cc2C)cc1,·,0,-8,1,-7
Brc1cccc(OCCCNC2CCCC2)c1,-91*,10,10,-1,-15
CC(=O)Nc1ccc(CN2CCN(c3cccc(C(F)(F)F)c3)CC2)cc1,-92*,1,1,-1,-59
O=C(NC(=S)NCc1ccccc1)c1ccccc1F,-21,5,-14,-5,-6
Cc1c2cnn(CC(=O)N3CCN(c4ccccc4)CC3)c(=O)c2c(C)n1Cc1ccc(F)cc1,·,1,2,-4,2
COc1cccc(N2CC(NC(=O)c3ccc4c(c3)OCO4)CC2=O)c1 (centres undefined),·,-3,·,-2,1
COc1ccc(NC(=O)c2oc3ccccc3c2NC(=O)Cc2ccc(F)cc2)c(OC)c1,·,3,-5,-3,1
O=c1[nH]c(C(F)(F)F)nc2ccccc12,-60*,2,-5,-5,-7
CC(C)CCNC(=O)C1CCN(Cc2cccc(OCc3ccccc3)c2)CC1,-20,42*,-27,-6,-20
O=c1n(-c2ccccc2)c(=O)n2n1CCCC2,?,0,12,0,42*
CCc1ccc(-n2c(=O)c3c4c(sc3n(Cc3cc(=O)n5c(C)cccc5n3)c2=O)CCC4)cc1,·,-2,7,6,-10
COc1ccc(C(CCN2CCCC(C)C2)c2c(OC)cc(OC)c3c(-c4ccccc4)cc(=O)oc23)cc1 (centres undefined),-53*,29,-17,-10,-56
COCCNC(=O)c1onc(CCl)c1C(=O)OC,-29,3,5,-5,-13
Cc1ccccc1C(=O)N=c1ccn(-c2nc3ccccc3nc2NS(=O)(=O)c2ccccc2)cc1,-5,39*,0,-7,-5
COc1ccc(N(C(=O)Cc2cccs2)C(C(=O)NC2CCCC2)c2ccncc2)cc1OC (centres undefined),-10,1,31,0,-32
CC(=O)Nc1ccc(Sc2ncccc2C(=O)Nc2ccc(F)cc2)cn1,20,99*,3,2,-4
Cc1ccccc1-c1nc(S(=O)(=O)c2ccccc2)c(NCCCN2CCOCC2)o1,-65*,·,·,·,-6
Cc1ccc(NC(=O)CSc2nc3ncccc3[nH]2)cc1F,·,6,-2,-4,-22
Cc1ccccc1/C=C/C(=O)c1ccc([N+](=O)[O-])o1,-58*,-1,-6,-8,-18
CC(C)c1ccccc1OCC(=O)N(C)CC(=O)Nc1ccc(F)cc1,-58*,8,-14,-3,-36
COc1cc(Cl)ccc1OC1(C)CCN(Cc2ccc(-c3ccccn3)cc2)C1 (centres undefined),?,·,·,·,45*

# Bioassay records from PubChem BioAssay.
